Experimental data published in the supplement of paper PMC3334620.
The full ranking holds about 33,000 sequences; the median of “E-score (-0.5 to 0.5)” is about -0.056, and the highest 2% start at about 0.38. Only a selection was taken, and the highest values are over-represented in it overall.

Target: Stb4 (UniProt P50104)
Experiment: PBM E-score (8-mer binding enrichment) (E-score (-0.5 to 0.5)); higher = stronger / more preferred TF binding
Conditions: protein concentration: 200 nM; construct: GST-DNA-binding domain
Procedure: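 Universal 'all 10-mer' protein binding microarrays (Agilent AMADID 015681) probed with GST-tagged S. cerevisiae TFs (full-length or DBD) made by in vitro transcription/translation (PURExpress), about 100-200 nM. Bound TF was detected with fluorescent anti-GST. Each ungapped 8-mer (which stands for itself and its reverse complement) is scored by the PBM enrichment score (E-score), a modified Wilcoxon-Mann-Whitney statistic from -0.5 to +0.5, computed with the Universal PBM Analysis Suite. Scale: above 0.35 generally sequence-specific binding.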

Sequence of UniProt P50104 (P50104 whole entry): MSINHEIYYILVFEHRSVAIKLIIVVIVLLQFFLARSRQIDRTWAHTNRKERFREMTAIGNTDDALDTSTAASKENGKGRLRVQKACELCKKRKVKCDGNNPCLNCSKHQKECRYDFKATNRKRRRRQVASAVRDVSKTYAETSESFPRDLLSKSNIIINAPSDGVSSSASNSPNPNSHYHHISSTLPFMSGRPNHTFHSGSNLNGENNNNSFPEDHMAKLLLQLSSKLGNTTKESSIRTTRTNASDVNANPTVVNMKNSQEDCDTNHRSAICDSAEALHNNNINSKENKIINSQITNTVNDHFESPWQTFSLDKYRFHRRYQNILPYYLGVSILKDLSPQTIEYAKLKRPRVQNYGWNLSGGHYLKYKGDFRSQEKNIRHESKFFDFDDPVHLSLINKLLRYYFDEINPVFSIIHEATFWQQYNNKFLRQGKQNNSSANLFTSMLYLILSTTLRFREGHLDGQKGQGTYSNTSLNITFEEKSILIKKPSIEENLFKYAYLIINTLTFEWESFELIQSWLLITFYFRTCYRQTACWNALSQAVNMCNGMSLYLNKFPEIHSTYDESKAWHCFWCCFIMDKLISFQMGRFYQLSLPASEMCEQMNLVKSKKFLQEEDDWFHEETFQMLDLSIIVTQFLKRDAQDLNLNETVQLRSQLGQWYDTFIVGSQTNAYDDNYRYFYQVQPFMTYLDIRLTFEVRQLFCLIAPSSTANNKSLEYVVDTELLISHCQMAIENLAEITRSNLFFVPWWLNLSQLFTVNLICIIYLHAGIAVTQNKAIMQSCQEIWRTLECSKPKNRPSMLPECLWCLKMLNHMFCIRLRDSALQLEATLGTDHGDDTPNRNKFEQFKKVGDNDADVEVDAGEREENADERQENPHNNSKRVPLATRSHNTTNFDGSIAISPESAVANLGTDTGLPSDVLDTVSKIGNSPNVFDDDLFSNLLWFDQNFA

In order of rising “PBM E-score” value:
1. CAGGTGTA  -0.327
2. ACGCTGAG  -0.29
3. ATTTTCGA  -0.256
4. GGGCATGA  -0.248
5. GTTCCCCA  -0.244
6. GCGAGGCC  -0.243
7. CTGACTGA  -0.239
8. ACTTTCGC  -0.239
9. CTTAAAAA  -0.232
10. ACTGGTGA  -0.226
11. ACTAGGTA  -0.202
12. CCAAGTAC  -0.196
13. CTATCGAG  -0.194
14. AGCTCACA  -0.192
15. ACACGAGA  -0.19
16. TCGAGGCA  -0.187
17. CAATCGTC  -0.187
18. CGCGAAAG  -0.185
19. GAGCATCA  -0.181
20. CACGAGCA  -0.18
21. CCCCCCTA  -0.178
22. CATATCCA  -0.178
23. CACTGCCA  -0.176
24. AAGGCCAA  -0.173
25. GAGCCCCC  -0.168
26. AGCATACT  -0.166
27. TGCGAGCA  -0.165
28. CGTGACTA  -0.158
29. ACTCGAGG  -0.152
30. AATTTCGA  -0.152
31. GCGTCTGA  -0.15
32. ATTAGGCA  -0.144
33. GAGCAGGC  -0.135
34. CGTCTGCA  -0.122
35. GCTGGGAC  -0.117
36. ATGCAAAT  -0.115
37. AGGAAGCA  -0.109
38. GCAGCCAA  -0.103
39. CAACTCAA  -0.0984
40. AACCAAGA  -0.0962
41. GTCGTCCA  -0.096
42. GTGGTCCA  -0.0876
43. CACAGATG  -0.0862
44. AGAGCTCT  -0.0781
45. GGGCCACA  -0.0749
46. ACACGAGT  -0.0741
47. ATTGAGAA  -0.0694
48. GACGAGCC  -0.0685
49. AGCATTCA  -0.0667
50. CTCGAGTC  -0.0623
51. ACTCCTCT  -0.061
52. CGACTCGC  -0.0581
53. ATGGGACA  -0.0554
54. ACGAGGCC  -0.0545
55. CTAGCCCC  -0.0513
56. CAGAGGCG  -0.0504
57. ACGAGGCG  -0.0457
58. CTCGAGCA  -0.0413
59. CACAGTGG  -0.0386
60. CGCCTGCC  -0.0366
61. GCGCAAAC  -0.0362
62. AGATGAAC  -0.0339
63. ATTTTCGC  -0.0335
64. ATGTGAGA  -0.03
65. CCTAGTAG  -0.0242
66. GATCGTAA  -0.0241
67. CAGCTAGC  -0.0222
68. AGGCTCCC  -0.0221
69. ACTTTCGA  -0.0194
70. CACCTGCG  -0.018
71. CGCGAGCG  -0.016
72. ATATTGGA  -0.0099
73. GTTCCCAA  -0.009
74. GCGACCCA  -0.00585
75. ATTAACAC  0.00046
76. ACCACCAA  0.031
77. CCTCTGGC  0.0427
78. AAAGAAAC  0.0504
79. CCGCGCAA  0.0559
80. CATATCCC  0.0584
81. GGGAAGCA  0.0636
82. AGGGGAAT  0.0637
83. GGCACACC  0.0691
84. GCGAGGCA  0.0697
85. AATATCCA  0.0783
86. CCGCTCTA  0.0787
87. AGGAAGCC  0.0867
88. CACAACGA  0.0887
89. CCATAGCC  0.0889
90. ATCTGACC  0.104
91. GGCTATAA  0.104
92. GGGGACAA  0.109
93. CGATGATA  0.122
94. AATTTCGC  0.123
95. CGTCTTGC  0.125
96. AATCGGAC  0.133
97. CCAATATC  0.137
98. CGCGAGCC  0.143
99. CAGCGCGG  0.148
100. AAAGCAAG  0.149
101. ACCCGCGT  0.188
102. AATCGGCC  0.191
103. CTTCCCGC  0.2
104. CATCGGAG  0.204
105. GATCGGCC  0.218
106. GATCGGGC  0.22
107. ACCGAGTC  0.244
108. AATATCCC  0.247
109. AGCGGATC  0.255
110. CATCGGAC  0.259
111. GGAGCGGA  0.26
112. CGCGGATC  0.263
113. AGCGGATG  0.275
114. AATCGGAG  0.277
115. CTCCCCGA  0.282
116. ATTCCCGC  0.295
117. GCCCGAGC  0.316
118. ACCCCCGA  0.317
119. ACCGAGTA  0.321
120. AATCGGGT  0.325
121. AGGTCCCG  0.325
122. ACCCGGGC  0.326
123. CCCCGAGA  0.326
124. TATCGGCA  0.326
125. GAACGGAA  0.346
126. CCATTCCG  0.35
127. GCCCGAGA  0.352
128. ACCGAGCC  0.356
129. GCCGAGCA  0.357
130. TATCGGGA  0.361
131. CCCCGAGC  0.371
132. ATTCCCGG  0.372
133. CGGAAGGC  0.373
134. GCCGAGTA  0.374
135. GGCGGATA  0.374
136. ACCGAGCA  0.374
137. CCCCGAGG  0.375
138. ACCCGGGA  0.378
139. ACCGAGCG  0.38
140. CCCGAGTA  0.383
141. AGCGGATA  0.386
142. GATCGGAC  0.392
143. AATTTCGG  0.393
144. CCCGAGTC  0.395
145. CCGAGGCA  0.396
146. CCGAGGCG  0.398
147. CGCGGATA  0.4
148. CATATCCG  0.403
149. CCCGAGCA  0.405
150. ACCCGGGT  0.41
151. CGGAAGCC  0.41
152. ACTTTCGG  0.416
153. GTTCCCGA  0.419
154. ACCCGAGT  0.423
155. ATTTTCGG  0.423
156. AATCGGAT  0.424
157. GATCGGAA  0.425
158. AATCGGAA  0.425
159. ACCCGAGG  0.427
160. CCCGAGCG  0.43
161. TATCGGAA  0.431
162. CATCGGAA  0.435
163. CGGAAGCA  0.435
164. CCGAGGCC  0.436
165. CTTCCCGA  0.438
166. CCCGAGCC  0.438
167. ATTCCCGA  0.451
168. AATATCCG  0.452
169. TCCCGAGA  0.453
170. TCCGAGCA  0.458
171. GCCGAGCC  0.463
172. ACCCGAGC  0.468
173. ACCCGAGA  0.472
